Drawing on PubChem BioAssay (NCI), this text covers growth for eight compounds.

Common to all, as to assay: NCI-60 one-dose screen, 48 h (100 = growth as untreated, 0 = no growth, -100 = all killed)
One assay relates to NCI-H23 lung. To be noted: 10 µM.
In the next assay the test system is NCI-H226 lung. The note with it: 10 µM.
The next assay concerns NCI-H322M lung. The note with it: 10 µM.
A further assay concerns HOP-62 NSCLC. The note with it: 10 µM.
The subject of a further assay is NCI-H460 lung. The note with it: 10 µM.
The test system of the next assay is 786-0 renal. The note with it: 10 µM.
Another assay concerns COLO 205 colon. The note with it: 10 µM.
The next assay has as its system DU-145 prostate. To be noted: 10 µM unless noted.
A further assay deals with K-562 leukemia. To be noted: 10 µM.
The subject of the next assay is MALME-3M melanoma. To be noted: 10 µM.
The subject of the next assay is MDA-MB-231 breast. To be noted: 10 µM.
The test system of a further assay is RXF 393 renal. To be noted: 10 µM unless noted.
The next assay deals with SF-268 CNS. To be noted: 10 µM.
For the next assay, the system named is SF-295 CNS. The note with it: 10 µM.
The test system of a further assay is SF-539 CNS. To be noted: 10 µM.
Another assay concerns M14 melanoma. To be noted: 10 µM.
For another assay, the system named is HOP-92 NSCLC. The note with it: 10 µM.
The subject of a further assay is NCI-H522 lung. The note with it: 10 µM unless noted.
For a further assay, the system named is A549/ATCC NSCLC. The note with it: 10 µM.
A further assay concerns UACC-257 melanoma. To be noted: 10 µM.

Molecules are shown by their SMILES. Several values for one entry are separate records, joined by “and”; a condition that tells them apart may be missing. Equal values may be shown once. The panel holds about 83,000 compounds, 20% with a hit somewhere; the sample as a whole holds those more often.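 Testing used 96-well plates and a 48-hour single-concentration exposure. Example: -40 means 40% of the starting cells died.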 Activity calls are given as the source filed them. The calls were made as follows: active = growth percent below 10; inactive = the rest.

Consider `CCO/C=C1\SC(=S)N(c2cccc(O)c2)C1=O`, for which the growth in the assay with NCI-H23 lung was 106% (inactive); with NCI-H226 lung, 96.1% (inactive); with NCI-H322M lung it was 95.8% (inactive); in the assay with HOP-62 NSCLC, 97.4% (inactive); with NCI-H460 lung it was 106% (inactive); in the assay with 786-0 renal, 101% (inactive). In addition, the growth in the assay on COLO 205 colon is 109% (inactive); in the assay on DU-145 prostate it was 109% (inactive); in the assay with K-562 leukemia it was 89.9% (inactive); with MALME-3M melanoma, 88.2% (inactive); with MDA-MB-231 breast, 102% (inactive); in the assay on RXF 393 renal it was 102% (inactive). For the same compound, the growth with SF-268 CNS was 103% (inactive); with SF-295 CNS, 99.5% (inactive); with SF-539 CNS it was 102% (inactive); in the assay on M14 melanoma, 105% (inactive).
For the compound `COC(=O)C1C(O)C(C)C(O)C(C)C=C(C)C2=C3C(=C(C)C(=O)c4c(O)c(c(C)c(OC(C)=O)c43)NC(=O)C(C)=C/C=C\C(C)C(O)C(C)C1O)OCO2` (stereo not given), the growth was 107% (inactive) with NCI-H23 lung; 104% (inactive) in the assay with NCI-H226 lung; 140% (inactive) in the assay on NCI-H322M lung; 114% (inactive) in the assay with NCI-H460 lung; -5.62% (active) with HOP-92 NSCLC; 75.3% (inactive) with NCI-H522 lung. For the same compound, the growth is 112% (inactive) with A549/ATCC NSCLC; 101% (inactive) in the assay with 786-0 renal; 125% (inactive) in the assay with COLO 205 colon; 115% (inactive) in the assay on DU-145 prostate; 127% (inactive) in the assay with K-562 leukemia; 126% (inactive) in the assay with MALME-3M melanoma. For the same compound, the growth in the assay with MDA-MB-231 breast is 105% (inactive); in the assay on RXF 393 renal, 125% (inactive); in the assay with SF-268 CNS, 112% (inactive); in the assay with SF-295 CNS, 108% (inactive); with SF-539 CNS it was 110% (inactive); in the assay with UACC-257 melanoma, 118% (inactive). Besides, the growth in the assay on M14 melanoma was 108% (inactive).
Consider `C[n+]1c2cc(N)ccc2cc2ccc(N)cc21`, for which the growth was -14.9% (active) [middle of 4 runs] in the assay on NCI-H226 lung; 43.9% (inactive) and 8.02% (active) and -29.2% (active) in the assay on HOP-92 NSCLC; -62% (active) and -11.9% (active) and -51.7% (active) in the assay with MALME-3M melanoma; 14.5% (inactive) [middle of 4 runs] in the assay with MDA-MB-231 breast; -34.2% (active) and 5.66% (active) and -8.06% (active) in the assay with RXF 393 renal; 10.8% (inactive) and 19.8% (inactive) and -3.57% (active) in the assay with SF-539 CNS.
Regarding `Oc1ccc(N=Nc2ccccn2)c(O)c1`, the growth with NCI-H23 lung is 29.2% (inactive); in the assay with NCI-H226 lung, 21.1% (inactive); in the assay on NCI-H322M lung it was 31.6% (inactive); in the assay with HOP-62 NSCLC it was 15.8% (inactive); with NCI-H460 lung it was 8.17% (active); with HOP-92 NSCLC, 57.6% (inactive). The growth in the assay with NCI-H522 lung is 29.3% (inactive); with A549/ATCC NSCLC it was 17.5% (inactive); with 786-0 renal, 10.3% (inactive); in the assay on COLO 205 colon, 8.83% (active); with DU-145 prostate it was 24.5% (inactive); in the assay with MALME-3M melanoma it was 36.1% (inactive). Besides, the growth in the assay with MDA-MB-231 breast was 35.7% (inactive); in the assay with RXF 393 renal, 43.4% (inactive); with SF-268 CNS, 20.6% (inactive); in the assay on SF-295 CNS it was 20% (inactive); in the assay on SF-539 CNS it was 13.1% (inactive); with UACC-257 melanoma it was 3.09% (active). Moreover, the growth in the assay on M14 melanoma was -6.58% (active).
Take `CC1=CC(C)=Nc2ccc(Cl)cc2N1`: the growth in the assay with NCI-H23 lung is 94.1% (inactive); with NCI-H226 lung, 97.6% (inactive); in the assay on NCI-H322M lung, 102% (inactive); in the assay on HOP-62 NSCLC, 105% (inactive); in the assay on NCI-H460 lung, 101% (inactive); in the assay with HOP-92 NSCLC, 96.9% (inactive). In addition, the growth in the assay on NCI-H522 lung is 103% (inactive); in the assay on A549/ATCC NSCLC, 114% (inactive); in the assay on 786-0 renal, 106% (inactive); with COLO 205 colon, 106% (inactive); in the assay on DU-145 prostate, 106% (inactive); with K-562 leukemia, 90.3% (inactive). Besides, the growth is 96.9% (inactive) with MALME-3M melanoma; 110% (inactive) in the assay with MDA-MB-231 breast; 113% (inactive) in the assay with RXF 393 renal; 98.9% (inactive) with SF-268 CNS; 107% (inactive) in the assay with SF-295 CNS; 100% (inactive) in the assay with SF-539 CNS. The values for the growth in the assay on UACC-257 melanoma and with M14 melanoma were 104% (inactive) and 102% (inactive), respectively.
For the compound `OCC1OC(n2cnc3c(=S)nc[nH]c32)C(O)C1O` (stereo not given), the growth in the assay with NCI-H23 lung was 104% (inactive) and 71.8% (inactive); in the assay on NCI-H226 lung, 100% (inactive) and 63.7% (inactive); in the assay on NCI-H322M lung it was 96.5% (inactive) and 62.9% (inactive); with HOP-62 NSCLC, 115% (inactive) and 53.9% (inactive); with NCI-H460 lung it was 113% (inactive) and 62% (inactive); in the assay with HOP-92 NSCLC it was 56.6% (inactive) and 61.8% (inactive). Besides, the growth was 77.3% (inactive) and 3.94% (active) in the assay with NCI-H522 lung; 99.6% (inactive) and 101% (inactive) with A549/ATCC NSCLC; 100% (inactive) and 35.1% (inactive) in the assay with 786-0 renal; 116% (inactive) and 47.5% (inactive) in the assay on COLO 205 colon; 98.4% (inactive) and 51.9% (inactive) in the assay on DU-145 prostate; 124% (inactive) and 41.6% (inactive) in the assay on K-562 leukemia. In addition, the growth is 87.3% (inactive) and 53.3% (inactive) with MALME-3M melanoma; 99.2% (inactive) and 61.9% (inactive) in the assay with MDA-MB-231 breast; 98.2% (inactive) and 70.2% (inactive) in the assay with RXF 393 renal; 109% (inactive) and 53.9% (inactive) in the assay with SF-268 CNS; 101% (inactive) and 41.7% (inactive) in the assay on SF-295 CNS; 103% (inactive) and 31.8% (inactive) in the assay on SF-539 CNS. Further, the growth was 105% (inactive) and 52.7% (inactive) in the assay with UACC-257 melanoma; 126% (inactive) and 32.4% (inactive) with M14 melanoma.
With `NNc1c2ccccc2nc2ccccc12`, the growth is 47.4% (inactive) in the assay with NCI-H23 lung; 48.5% (inactive) with NCI-H226 lung; 75.9% (inactive) in the assay on NCI-H322M lung; 64.6% (inactive) in the assay with HOP-62 NSCLC; 10% (inactive) with NCI-H460 lung; 88.1% (inactive) with HOP-92 NSCLC. Moreover, the growth in the assay on NCI-H522 lung was 33.2% (inactive); in the assay with A549/ATCC NSCLC it was 23.6% (inactive); in the assay on 786-0 renal, 34.2% (inactive); with COLO 205 colon, 67.6% (inactive); with DU-145 prostate it was 66% (inactive); in the assay with K-562 leukemia, 49.2% (inactive). Moreover, the growth was 62.5% (inactive) in the assay on MALME-3M melanoma; 65.2% (inactive) in the assay on MDA-MB-231 breast; 72.8% (inactive) with RXF 393 renal; 50.1% (inactive) with SF-268 CNS; 42.8% (inactive) in the assay on SF-539 CNS; 34.9% (inactive) in the assay with UACC-257 melanoma. Further, the growth in the assay on M14 melanoma is 66.4% (inactive).
Consider `O=C1C=C(O)c2ccccc2C1=O.[Ag]`, for which the growth is 91.8% (inactive) in the assay on NCI-H23 lung; 99% (inactive) in the assay on NCI-H322M lung; 98.3% (inactive) in the assay with HOP-62 NSCLC; 94.7% (inactive) in the assay with NCI-H460 lung; -34.4% (active) in the assay on NCI-H522 lung; 104% (inactive) in the assay on 786-0 renal. Moreover, the growth with COLO 205 colon was 78.8% (inactive); in the assay with DU-145 prostate it was 121% (inactive); with K-562 leukemia, 83.5% (inactive); in the assay on MALME-3M melanoma, 85.3% (inactive); with MDA-MB-231 breast it was 89.2% (inactive); with SF-268 CNS, 113% (inactive). The growth was 97% (inactive) in the assay with SF-295 CNS, 114% (inactive) in the assay on SF-539 CNS, 76.2% (inactive) with UACC-257 melanoma and 91.3% (inactive) with M14 melanoma.
